Experimental data reported in the supplement of paper PMC12669032.
Unmarked numbers belong to inactive results.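 How the source made its calls: active = AUC reduced over 20% with Padj below 0.05 in at least 2 of 3 replicates; inactive = otherwise.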

What was measured:
Assay in all cases: growth AUC relative to DMSO control (median of replicates) (fraction); higher = more growth (less inhibition), active = hit call of the paper
Settings in all cases: 20 µM; 24 h
[1] = tested on: Akkermansia muciniphila
Method in brief: (§1)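 In round-bottom 96-well plates sealed with pierced gas-permeable seals, gut bacterial monocultures in mGAM were grown anaerobically at 37 °C from OD600 0.05 with 20 µM compound (1% DMSO). OD600 readings were taken hourly for 24 h, and the minimum OD was set to 0. Area under the growth curve was then normalised to the plate median of solvent-only wells, or to row and column medians on the industrial chemical plate. The value given is the median of three biological replicates grown on separate days.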

[2] = tested on: Bacteroides caccae
Method in brief: as §1

[3] = tested on: Bacteroides clarus
Method in brief: as §1

[4] = tested on: Bacteroides dorei
Method in brief: as §1

[5] = tested on: Bacteroides stercoris
Method in brief: as §1

[6] = tested on: Bacteroides thetaiotaomicron
Method in brief: as §1

[7] = tested on: Bacteroides uniformis
Method in brief: as §1

[8] = tested on: Bifidobacterium longum subsp. longum
Method in brief: as §1

[9] = tested on: Clostridium difficile
Method in brief: as §1

[10] = tested on: Collinsella aerofaciens
Method in brief: as §1

## Nc1nc(N)nc(N)n1
[1]
  growth AUC: 0.956
[2]
  growth AUC: 1.02
[3]
  growth AUC: 0.881
[4]
  growth AUC: 1.03
[5]
  growth AUC: 0.792 (active)
[6]
  growth AUC: 0.968
[7]
  growth AUC: 0.972
[8]
  growth AUC: 1.15
[9]
  growth AUC: 0.989
[10]
  growth AUC: 1.03

## O=c1oc2ccccc2c(O)c1C1CC(c2ccc(-c3ccccc3)cc2)Cc2ccccc21 (stereo not given)
[1]
  growth AUC: 0.831
[2]
  growth AUC: 0.895
[3]
  growth AUC: 0.66 (active)
[4]
  growth AUC: 0.904
[5]
  growth AUC: 0.00795 (active)
[6]
  growth AUC: 0.76 (active)
[7]
  growth AUC: 0.858
[8]
  growth AUC: 0.886
[9]
  growth AUC: 0.803
[10]
  growth AUC: 0.975

## c1ccc2c(c1)ccc1c3ccccc3sc21
[1]
  growth AUC: 1.03
[2]
  growth AUC: 0.999
[3]
  growth AUC: 0.987
[4]
  growth AUC: 0.969
[5]
  growth AUC: 1
[6]
  growth AUC: 0.998
[7]
  growth AUC: 0.972
[8]
  growth AUC: 1.25
[9]
  growth AUC: 1.02
[10]
  growth AUC: 0.99

## COc1nn(CSP(=S)(OC)OC)c(=O)s1
[1]
  growth AUC: 1.01
[2]
  growth AUC: 1.01
[3]
  growth AUC: 1.02
[4]
  growth AUC: 0.992
[5]
  growth AUC: 1.04
[6]
  growth AUC: 1.04
[7]
  growth AUC: 1.02
[8]
  growth AUC: 1.02
[9]
  growth AUC: 0.996
[10]
  growth AUC: 1.03

## CCOP(=S)(OCC)Oc1cc(Cl)c(Br)cc1Cl
[1]
  growth AUC: 0.917
[2]
  growth AUC: 0.936
[3]
  growth AUC: 0.94
[4]
  growth AUC: 1.02
[5]
  growth AUC: 0.953
[6]
  growth AUC: 0.979
[7]
  growth AUC: 0.966
[8]
  growth AUC: 0.954
[9]
  growth AUC: 0.977
[10]
  growth AUC: 0.98
